“And” between values parts separate entries of the source, which are not always exact repeats. Equal values may be shown once. Screen size: about 260,000 compounds; about 1,500 (0.58%) were called active. Another 5% or so got no clear call; they are omitted.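 How the source made its calls: active means inhibition above a set limit at one or more doses, reproduced on every date tested; inconclusive means results disagree between test dates, or hit never tested in dose response; inactive means the rest.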 Only a sample is shown. Potency and affinity values are given separately.
Target: Virion infectivity factor (Human immunodeficiency virus type 1 group M subtype B (isolate BH10)) + Virion infectivity factor (Human immunodeficiency virus type 1 group M subtype B (isolate BRU/LAI)) + Virion infectivity factor (Human immunodeficiency virus type 1 group M subtype B (isolate PCV12)) + Virion infectivity factor (Human immunodeficiency virus type 1 group M subtype B (isolate HXB2)) + DNA dC->dU-editing enzyme APOBEC-3G (Homo sapiens) (UniProt P69720+P69721+P69722+P69723+Q9HC16)
Assay: inhibitors of Vif binding to APOBEC3G peptide, primary screen, biochemical, TR-FRET, GST-Vif 1-94, biotin-A3G peptide, dose response retest (AID 1117319);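 further: Vif residues 1-94 fused to GST binding biotinylated APOBEC3G peptide 110-148; 0% = full assay without inhibitor and 100% = GST in place of GST-Vif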
Details: stronger effect = higher value

inhibition, inactive:
Cc1ccc2cccc(SCC(=O)NCc3ccco3)c2n1 5.4%, Cc1ccc(S(=O)(=O)N(C)c2ccc(C(=O)NCC(c3ccco3)N3CCCC3)cc2)cc1 (centres undefined) -9.74%, CC(C)(C)c1ccc(/C=C/C(=O)N2CCc3ccccc3C2)cc1 7.01%, Cc1ccc(/C=C/C(=O)N2CCc3ccccc3C2)cc1 0%, CC12CCC(=O)C=C1CCC1C2C(O)CC2(C)C1CCC2(O)C(=O)COC(=O)COCC(=O)O (centres undefined) 0.66%, CNC(=O)COC(=O)c1cc2c(s1)CCCC2 0.25%, COc1ccccc1NC(=O)c1ccc(NC(=O)c2cc3c(s2)CCC3)cc1 -2.47%, Cc1c(/C=N/O)c2ccccn2c1C(=O)c1ccc(F)cc1 -0.95%, CC(C)C1CC(C(F)(F)F)n2nc(C(=O)O)cc2N1 (centres undefined) 7.12%, Cc1cc(C)nc(SCc2nnc(SCC(=O)Nc3nc(-c4ccccc4)cs3)n2C)n1 -21.4%, Cc1ccc(N2CCN(c3ccc(C)cc3)C2c2ccncc2)cc1 13.1%, Cc1ccc(N2CCN(c3ccc(C)cc3)C2c2cccnc2)cc1 -3.62%, N#CCCN(C(=O)COC(=O)c1cc(S(=O)(=O)N2CCOCC2)ccc1Cl)c1ccc(F)cc1 -1.91%, CC(=O)Nc1ccc2nc(NC(=O)CS(=O)(=O)c3ccccc3)sc2c1 5.59%, Cc1ccc(NS(=O)(=O)c2c(C)[nH]c(=O)[nH]c2=O)cc1C 0.84%, Cc1[nH]c(=O)[nH]c(=O)c1S(=O)(=O)Nc1cccc(C(F)(F)F)c1 -6.82%, Cc1ccc(C)c2[nH]c(=O)c(CCNC(=O)c3cc4ccccc4o3)cc12 24.9%, O=C(Cc1ccccc1)NC1CCN(C(=O)c2ccc([N+](=O)[O-])cc2)CC1 -1.3%, CCOc1ccccc1CN1CCN(Cc2csc(C(C)=O)c2)CC1CCO (centres undefined) 3.88%, Nc1nonc1C(=O)N/N=C/c1ccc(-c2cccc([N+](=O)[O-])c2)o1 -3.49%, Cc1cc([N+](=O)[O-])c(C)cc1-c1ccc(/C=N/NC(=O)Cn2nnnc2N)o1 9.49%, C=CCN1C(=O)C(CC(=O)Nc2ccc(C)cc2)SC1=Nc1c(C)n(C)n(-c2ccccc2)c1=O (centres undefined) 4.69%, O=C(Cc1c(F)cccc1Cl)NCc1cccnc1 -4.5%, CC(=O)Nc1ccc(OCC(O)CN2CCN(c3ccc(Cl)cc3)CC2)cc1 (centres undefined) 22.8%, Cc1ccc(SCCCCN2C(=O)NC(C)(C)C2=O)cc1 -3.51%, CC1(C)NC(=O)N(CCSc2ccc(Cl)cc2)C1=O -1.11%, CCc1cccc(CC)c1NC(=O)C(NS(=O)(=O)c1cccs1)c1ccccc1 (centres undefined) 9.9%, CCOC(=O)C1=C(COC(=O)c2ccc(Cl)nc2)NC(=O)NC1C (centres undefined) 5.43%, CC1NC(=O)NC1CCCCC(=O)O (centres undefined) 3.51%, O=C(O)CCCCCCCCCCC1CCC(O)C1O (centres undefined) -4.99%, CC(=O)N(c1ccccc1C)c1ccccc1C -4.05%, CSCCC(NC(=O)c1ccccc1)C(=O)NCCCSc1ccccc1 (centres undefined) -3.49%, O=C(CCC1CCCC1)NNC(=O)c1ccccc1O -4.22%, COc1ccc(CCNC(=O)COc2ccc(S(=O)(=O)N3CCCC3)cc2)cc1 -4.34%, CC(C)NS(=O)(=O)c1ccc(OCC(=O)NCCC2=CCCCC2)cc1 2.83%, Cc1nnc(SCC(=O)N2CCN(S(=O)(=O)c3ccccc3)CC2)s1 -8.25%, CCc1ccc(/C=N/n2c(C3CCCCC3)n[nH]c2=S)cc1 -5.47%, CC(C)(CO)NCc1cc(Br)ccc1OCc1ccccc1 -4.77%, CCC1=NN2C(=N)/C(=C\c3ccc(OCCOc4ccc(NC(C)=O)cc4)c(OC)c3)C(=O)N=C2S1 -0.34%, COc1ccc(OC)c(N)c1 14.5%, COc1ccc(C(=O)c2ccc(OC)cc2O)c(O)c1 4.6%, CCOC(=O)Cc1ncccc1C(=O)Nc1ccc(Oc2ccccc2)cc1 -1.5%, COc1ccc(C(=O)NCc2nnc(SCC(=O)Nc3nc4ccc(C)cc4s3)o2)cc1OC 9%, COc1ccc(C(=O)NCc2nnc(SCC(=O)Nc3nc4ccccc4s3)o2)cc1OC 0.33%, Cc1ccc(CSc2nc3ccncc3n2CC(=O)Nc2cc(C)cc(C)c2)cc1 -48.6%, Cc1sc2ncnc(NCc3ccco3)c2c1C 23.1%, Cc1sc2ncnc(SCC(=O)NC(=O)NCc3ccco3)c2c1C -3.92%, COc1ccc2c(c1)CC(C1(O)C(=O)N(C)c3ccccc31)C2=O (centres undefined) -5.17%, Cc1ccc(NC(=O)Nc2ccc3c(c2)nc(C)n3C)cc1 66.9%, CC(=O)c1ccc(NC(=O)Nc2ccc3c(c2)nc(C)n3C)cc1 11.4%, COc1ccc(NC(=O)CN(C)C(=O)CSc2nc3ccccc3s2)cc1 -0.85%, Cc1ccccc1-n1nc2c(c1NC(=O)c1ccc(Br)o1)CSC2 17.6%, Cc1ccc(-n2nc3c(c2NC(=O)c2ccc(Br)o2)CSC3)c(C)c1 17%, COc1ccc(NC(=O)COC(=O)c2ccc(S(=O)(=O)N3CC(C)CC(C)C3)cc2)cc1OC (centres undefined) 0.85%, CC(=O)Nc1ccc(S(=O)(=O)Nc2nc3ccccc3nc2Nc2ccc(S(N)(=O)=O)cc2)cc1 23.8%, CC(=O)Nc1ccc(Nc2nc3ccccc3nc2NS(=O)(=O)c2ccccc2)cc1 17.2%, CC(=O)Nc1ccc(S(=O)(=O)Nc2nc3ccccc3nc2Nc2ccc(O)cc2)cc1 -3.02%, CC(=O)Nc1ccc(S(=O)(=O)Nc2nc3ccccc3nc2Nc2cccc(O)c2)cc1 6.78%, Cc1ccc(NC(=O)CS(=O)(=O)c2c[nH]c3ccccc23)c(C)c1 -0.62%, COCCNC(=S)N/N=C(\C)CCc1ccc2c(c1)OCO2 3.32%, COc1cccc(NC(=S)NC(=O)/C=C/c2ccco2)c1 28.1%, O=C(/C=C/c1ccco1)Nc1ccccc1C(=O)Nc1cccc(C(=O)O)c1 30.8%, Cc1cc(NC(=O)/C=C/c2ccco2)ccc1NC(=O)c1ccccc1 11.7%, Cc1cc(C(=O)NNC(=O)/C=C/c2ccccc2Cl)c(C)o1 -12.6%, CC(=O)c1ccc(NC(=S)NC(=O)/C=C/c2ccco2)cc1 9.46%, Cc1ccc(O)c(NC(=S)NC(=O)/C=C/c2ccco2)c1 -4.52%, COc1ccc(/C=C/C(=O)NNC(=O)c2cc(C)oc2C)cc1 1.71%, O=C(/C=C/c1ccco1)NC(=S)Nc1ccccc1 10.3%, COc1cc(OC)cc(C(=O)NCC(=O)OCc2nc3ccccc3s2)c1 5.21%, COC(=O)C(NC(=O)c1ccccc1)(Nc1cc(C)cc(C)n1)C(F)(F)F (centres undefined) -5.13%, COc1ccc(CN2C(=O)C(CC(=O)NCCCCc3ccccc3)CC(C(=O)N(C(C)C)C(C)C)=C2C)cc1 (centres undefined) 6.93%, CN(Cc1ccccc1)C(=O)CCC(=O)N(C)Cc1ccccc1 0.41%, C=CCNc1nc2c(c(=O)[nH]c(=O)n2C)n1Cc1cccc(C)c1 -3.73%, CCN(CC)CCOC(=O)c1ccc(NC(=O)COc2cc(=O)n(CC)c3ccccc23)cc1 3.06% and 4.99%, COCCCN1C(=O)c2ccc(C(=O)NCc3ccco3)cc2C1=O 1.46%, CC(C)C(=O)N1CCN(c2ccccc2NC(=S)NC(=O)/C=C/c2ccco2)CC1 4.53%, O=C(/C=C/c1ccco1)NC(=S)Nc1cc(C(F)(F)F)ccc1N1CCOCC1 31.6%, Cc1ccc(Sc2ccc(/C=C3/C(=O)NN(c4ccccc4)C3=O)o2)cc1 22.1%, CS(=O)(=O)N(CCC#N)Cc1ccc(C=O)o1 -8.77%, CS(=O)(=O)N(CCC#N)Cc1ccco1 0.4%, CS(=O)(=O)N(CCC#N)Cc1ccc(/C=C2\C(=O)Nc3ccccc32)o1 -11%, COc1cc2c(cc1OC)CN(C(=O)c1cc3ccccc3oc1=O)CC2 1.51%, Cc1ccc(S(=O)(=O)N2CCC[C@H]2C(=O)OCCN2C(=O)c3ccccc3C2=O)cc1 -7.91%, COC(=O)CN(C(=S)Nc1ccccc1)C1CC(=O)N(c2ccc(OC)cc2)C1=O (centres undefined) -1.92%, Cc1cccc(NC(=O)C2CC(=O)NC(Nc3nc4ccccc4s3)=N2)c1 (centres undefined) 11.6%, O=C(COc1ccccc1)N1CCN(C(=O)c2cccs2)CC1 17.7%, C=CCc1cc(/C=C/c2nc(O)c([N+](=O)[O-])c(=O)[nH]2)cc(OC)c1O 15%, Cc1cccc(NC(=S)NC(=O)C(c2ccccc2)c2ccccc2)n1 -6.56%, CCOc1ccc2noc3c2c1C(=O)c1ccccc1-3 31.7%, CCOC(=O)c1c(C)oc2c1C(=O)c1ccccc1C2=O 6.8%, CN1C(=O)S/C(=C/c2cccn2-c2cccc(C(=O)O)c2)C1=O 6.22%, Cc1cccc(C)c1NC(=O)CN1C(=O)S/C(=C\c2cccn2-c2cccc(C(=O)O)c2)C1=O 6.97%, Cc1ccc(NC(=O)CN2C(=O)S/C(=C\c3cccn3-c3cccc(C(=O)O)c3)C2=O)cc1C -0.87%, Cc1ccccc1NC(=O)CN1C(=O)S/C(=C\c2cccn2-c2cccc(C(=O)O)c2)C1=O 31.2%
